# Assay results taken from PubChem BioAssay (NCI).
# Compounds without any hit were thinned out: in the full panel of roughly 83,000, 20% have a hit.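 Interpretation: 100, growth as untreated; towards 0, rising growth inhibition; 0, no net growth; 0 to -100, cell death. Compounds scoring below 10 were considered active.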 Values without a mark were called inactive. The source made the active and inactive calls.
# Tested on: SK-MEL-28 melanoma
# Test: NCI-60 one-dose screen, 48 h (100 = growth as untreated, 0 = no growth, -100 = all killed)
# Conditions: 10 µM unless noted
# Experimental: Growth inhibition of the SK-MEL-28 human tumor cell line is measured as a screen for anti-cancer activity. Cells are grown in 96 well plates and exposed to the test compound for 48 hours. Compounds are tested at a single concentration, which is 10^-5 M for most compounds. The reported endpoint is percent growth (GI% or GIPRCNT), where numbers from 0 - 100% represent growth inhibition, and numbers from -100% - 0 represent cell death. For example, a value of 40 represents 60% growth inhibition. A value of 0 means no net growth occurred over the course of the experiment. A value of -40 indicates 40% of cells at the beginning of the experiment died by the end of the experiment. A value of -100 means all cells are dead at the end of the experiment.
# NCI-60 Human Tumor Cell Lines Screen was performed using the standard one-dose NCI protocol, which is described in more detail at https://dtp.cancer.gov/discovery_development/nci-60/default.htm.
# Compounds with GIPRCNT values below 10 were considered active. Activity score was based on GIPRCNT using the following formula: […]
# Score is 0 for GIPRCNT values of 100 or above, 50 for GIPRCNT values of 0, and 100 for GIPRCNT values of -100.
row,SMILES,growth
1,COc1cccc(/C=N/N=C(N)N)c1,106%
2,Cc1cc(C)c2c(n1)sc1c(Nc3ccc(Cl)cc3Cl)ncnc12,61.4%
3,CCCN(CCC)CC(O)COc1ccccc1C(=O)Nc1ccccc1 (stereo not given),65.2%
4,CCc1ccc2c(c1)N(CCO)C1=C(C(=O)OC1)C2c1cccc(Br)c1 (stereo not given),49%
5,COc1cc(C2CC(c3cccc(Nc4ccnc5cc(Cl)ccc45)c3)=NN2c2ccccc2)cc(OC)c1OC (stereo not given),67.2%
6,COc1ccc(C2CC(c3cccc(Nc4ccnc5cc(Cl)ccc45)c3)=NN2c2ccccc2)cc1 (stereo not given),84.9%
7,C=CCN(CCOC(=O)c1ccc([N+](=O)[O-])cc1)CCOC(=O)c1ccc([N+](=O)[O-])cc1,106%
8,CCOC(=O)c1ccccc1SC(C[N+](=O)[O-])c1ccccc1 (stereo not given),98.3%
9,CC(C)CC(NC(=O)C(CCCN=C(N)N)NC(=O)OCc1ccccc1)C(=O)NC(CNC(=O)/C=C/c1ccccc1)C(C)C (stereo not given),93.5%
10,COc1ccc(/C=C2\Cc3c(Br)cccc3C2=O)c(OC)c1,64.3%
11,Oc1ccc(Nc2ncnc3c2sc2ncccc23)cc1,65.7%
12,O=C1OCC2=C1C(c1cccc(Br)c1)c1cc3c(cc1N2CCO)OCCO3 (stereo not given),51.7%
13,CC1(C)C2CCC(O)(C(=O)O)C1C2 (stereo not given),102%
14,COc1ccc(/C=C/C(=O)c2ccc(NC(=O)CSc3nnc(-c4ccc(Cl)cc4)n3-c3ccccc3)cc2)cc1,104%
15,C1=C\CCCCN2CC[C@H]3[C@H](CCCC/C=C\CCCN4C[C@@H](CCCCC/1)C[C@@H]3C4)C2,-90.3% (active)
16,CC(C)=CCC[C@H](C)c1ccc(C)c2c1OCN(CCO)C2,111%
17,CS(=O)(=O)Nc1cc(-c2cc3ncc(C#N)c(Nc4ccc(Oc5ccccc5)c(Cl)c4)c3s2)cnc1Cl,62.3%
18,COS(=O)(=O)CCN(CCOS(C)(=O)=O)S(C)(=O)=O,99.1%
19,CCCCNCCC(O)c1cc2ccc(C(F)(F)F)cc2c2cc(C(F)(F)F)ccc12 (stereo not given),-87.7% (active)
20,Fc1cc(-c2nnc3sc(-c4ccc(Cl)cc4)nn23)c(Cl)cc1Cl,84.4%

row,SMILES,growth
1,C#CC[C@@H]1C[C@]2(C)[C@H]3CC[C@@H]4[C@H]5C(C(=C)C)CC[C@]5(C(=O)NCCN(CCN)CCN)CC[C@@]4(C)[C@]3(C)CC[C@H]2C(C)(C)[C@H]1OC(C)=O (stereo not given in full),105%
2,O=C(O)C1[S][Sb]([CH](C(=O)O)[CH](C(=O)O)[Sb]2[S]C(C(=O)O)C(C(=O)O)[S]2)[S]C1C(=O)O (stereo not given),61.1%
3,Oc1c(-c2cc(C(F)(F)F)[nH]n2)cc(Cl)c(OCc2ccc(Cl)cc2)c1-c1ccc(Cl)c(C(F)(F)F)c1,-19.9% (active)
4,CCCOC(=O)C1c2cc3c(cc2CC(C)C1C(=O)OCCC)OCO3 (stereo not given),103%
5,COc1cc(C2CC(c3ccc(Nc4ccnc5cc(Cl)ccc45)cc3)=NN2c2ccccc2)cc(OC)c1OC (stereo not given),79.1%
6,O=C(CI)NCCNc1cccc2c(S(=O)(=O)O)cccc12,106%
7,COc1ccc(C2CC(c3ccc(Nc4ccnc5cc(Cl)ccc45)cc3)=NN2c2ccccc2)cc1 (stereo not given),97.3%
8,Nc1cccc(S(=O)(=O)c2cccc(N)c2)c1,126%
9,Cc1cc(C)c2c(n1)sc1c(Nc3ccc(OCc4ccccc4)cc3)ncnc12,114%
10,COc1ccc(CCN2COc3c([C@@H](C)CCC=C(C)C)ccc(C)c3C2)cc1OC,69.4%
11,Nc1nc(N)c2cc(CNc3ccc(Cl)c(Cl)c3)ccc2n1,60.1%
12,COc1ccc(-c2n[nH]nc2-c2cc(OC)c3c(c2)OCO3)cc1,46.3%
13,CN1CCN(Cc2ccc(NC(=O)c3cncc(C#Cc4ncc5ccccn45)c3)cc2C(F)(F)F)CC1,8.57% (active)
14,Nc1nonc1-c1nc2ccccc2n1Cc1ccc(F)cc1,61.3%
15,CNC(=O)c1cc(Oc2ccc(NC(=O)c3nc(S(C)(=O)=O)sc3-c3ccc(F)cc3)cc2)ccn1,57.9%
16,O=C(Nc1ccc(Oc2ccc(Nc3nc4ccccc4s3)cc2)cc1)Nc1ccc(Cl)c(C(F)(F)F)c1,25.3%
17,COc1ccc2nc(NC(=O)/C(=C/c3cc(OC)c(OC)c(OC)c3)c3ccc(OC)c(OC)c3)sc2c1,105%
18,C#CC[C@@H]1C[C@]2(C)[C@H]3CC=C4[C@H]5[C@@H](C)[C@H](C)CC[C@]5(C(=O)NCCCCCCCCN)CC[C@@]4(C)[C@]3(C)CC[C@H]2C(C)(C)[C@H]1OC(C)=O,103%
19,CSC1=NC(=Nc2c(C)cccc2C)C2(CCC(C(C)(C)C)CC2)N1c1ccc(Cl)cc1 (stereo not given),79.5%
20,N[C@@H](CO)C(=O)O,107%
